This is an account of results in PubChem BioAssay AID588499 (NMMLSC, 2011).

Hit rate of the full screen: of about 360,000 compounds, about 610 (0.17%) were called active. About 2% were inconclusive and are not listed. The list comes from a sample in which actives are over-represented; it also holds similar structures and randomly drawn compounds. Unmarked numbers belong to inactive results. No stated cut-off is given here; in the data, active means inhibition above about 30%; inconclusive means no clear call, values can overlap the other calls; inactive means below that.

The test system of this experiment is Botulinum neurotoxin type A light chain protease (Clostridium botulinum A str. ATCC 3502). The experiment in a line: blockers of BoNT/A LC substrate cleavage – biochemical, flow cytometry, MLPCN library, primary screen (AID 588499). Further: plate controls were buffer without enzyme for full effect and enzyme alone for no effect. The note with it: multiplex microsphere protease substrate cleavage, at 10 µM, hits give high values. (In general: In flow cytometry, cells or beads pass a laser one at a time.)
By inhibition is commonly meant the change of the read-out against control, counted positive when it falls. Regarding `CCN(C(=O)Cc1c(C(=O)O)n(CC)c2ccccc12)c1ccccc1C`, the inhibition was -3.2%.

As for `Cc1cc(C(=O)COc2ccccc2[N+](=O)[O-])c(C)n1-c1cccc(S(=O)(=O)N2CCOCC2)c1`, the inhibition was -2%.

On to `NC(=O)c1ccc(N2CCCC2)nc1`, for which the inhibition was 0.8%.

Regarding `CSCC[C@H](NC(=O)NCc1cccs1)C(=O)O`, the inhibition was -0.9%.

`COC(=O)[C@]12CCCCC=C1N(Cc1ccco1)C(=O)[C@H](CC(=O)NCC1CCCCC1)C2`: the inhibition was -1.1%.

`COc1ccc(C(=O)Nc2nc(-c3ccc(OC)cc3)c(-c3ccc([N+](=O)[O-])cc3)s2)cc1`: the inhibition is 40.2% (active).

For `Cc1onc(-c2ccccc2Cl)c1C(=O)N(Cc1ccc(N(C)C)cc1)C(C)C`, the inhibition is -3.2%.

In the case of `CC1CCCCC1NC(=O)NC(=O)COC(=O)C1=NN(c2ccccc2)C(=O)CC1` (stereo not drawn), the inhibition was -0.8%.

For `O=c1[nH]snc1-c1c(Cl)cccc1Cl`, the inhibition was -0.7%.

`CC1(C)c2[nH]c3ccccc3c2C[C@H]2C(=O)N(N)CC(=O)N21`: the inhibition is -1.4%.

Regarding `COc1cc(-c2nnc(Cn3cc(C(F)(F)F)ccc3=O)o2)cc(OC)c1OC`, the inhibition is 0.9%.

Regarding `CN(CC(=O)Nc1ccc(F)cc1)CC(=O)N1CCCCC1`, the inhibition was 0.4%.

Consider `O=C(NCc1ccccc1)C1c2ccccc2OCC(=O)N1C1CC1` (stereo not drawn), for which the inhibition was 0%.

In the case of `COc1cc(OC)c(-n2cc(-c3ccc(Cl)cc3)[nH]c2=O)cc1Cl`, the inhibition was 0.1%.

For `O=C(NCCc1ccco1)C(=O)NCCC1CCCCN1S(=O)(=O)c1ccccc1` (stereo not drawn), the inhibition was -3.9%.

`COc1ccc(C(=O)c2c(C)c(CCC#N)n3ccccc23)c(OC)c1`: the inhibition was 0.8%.

On to `O=C(COC(=O)CC1CC2CCC1C2)NC(=O)NC1CCCC1` (stereo not drawn), for which the inhibition is 0.7%.

`Cc1cccc(NC(=S)NCc2ccc3[nH]c4c(c3c2)CCCC4)c1`: the inhibition is 0.2%.

As for `Cc1ccc(-c2nc(-c3cccnc3)sc2CC(=O)Nc2ccc(C)c(Cl)c2)cc1`, the inhibition is 51.4% (active).

With `CNC(=O)Nc1cc(C(C)(C)C)no1`, the inhibition is 0%.

As to `CCCCN(C(=O)COc1ccc(NC(C)=O)cc1)C1CCS(=O)(=O)C1` (stereo not drawn), the inhibition is 1.1%.

As for `O=C(O)C(c1ccccc1)N1C(=O)/C(=C\c2ccc(-c3cccc(Cl)c3)o2)SC1=S` (stereo not drawn), the inhibition is 39.3% (active).

Consider `COc1ccc(NC(=O)c2sc(=O)n(Cc3ccc(S(=O)(=O)N(C)C)cc3)c2C)cc1`, for which the inhibition is -0.2%.

`Cc1cc([N+](=O)[O-])nn1Cc1ccc(F)cc1`: the inhibition was -0.3%.

With `COc1ccc(C(=O)NC(=S)N2CCNC(=O)C2CC(=O)OC(C)C)cc1` (stereo not drawn), the inhibition is -0.1%.

For `COc1ccc(COC[C@H](CC(C)C)N2CCN(C(=O)c3cccc(C(F)(F)F)c3)CCC2=O)cc1`, the inhibition was 0.7%.

For `CCOc1ncccc1C(=O)OCC(=O)NC1CC1`, the inhibition was -0.4%.

As for `CCOc1ccc(-n2c(SCC(=O)OC)nc3sc4c(c3c2=O)CCN(C)C4)cc1`, the inhibition is 26.5%.

As to `CC(=O)Nc1ccc(NC(=O)C(C)n2c3ccccc3c3nc(=O)cc(C)n32)cc1` (stereo not drawn), the inhibition was -0.3%.

With `CCc1oc(-c2ccc(OC)cc2)c(C(=O)OCCCCCO)c1C(C)OCCO` (stereo not drawn), the inhibition was 0.8%.

In the case of `Cc1ccc(CCn2c3c(c4ccccc42)CN(C)CC3)cn1`, the inhibition was 1.5%.

With `Cc1ccc(C(=O)O)cc1-c1ccc(/C=C2\SC(=O)N(CC(=O)Nc3ccc4c(c3)OCO4)C2=O)o1`, the inhibition was 0.8%.

For the compound `O=C(O)CN(Cc1ccco1)S(=O)(=O)c1ccc(F)cc1`, the inhibition is -0.4%.

Regarding `CCCSc1nc2sc3c(c2c(=O)n1-c1ccc(OC)cc1)CCN(C)C3`, the inhibition is 49.9% (active).

Turning to `Cc1nn(-c2ccc(F)cc2)c(Cl)c1/C=C(/CCC(=O)O)c1nc2ccccc2s1`, the inhibition was -0.5%.

Consider `CC1=CCC2C(=O)N(c3cccc(C(=O)NC(C)c4ccccc4)c3)C(=O)C2C1` (stereo not drawn), for which the inhibition is -3.1%.

On to `CC1(C(=O)NS(=O)(=O)c2ccc(Cl)cc2)CCN1C(=O)CC1CCCC1` (stereo not drawn), for which the inhibition is -0.4%.

As for `CCc1ccc(CCC(=O)Nc2ccc(S(N)(=O)=O)cc2)o1`, the inhibition was 0.3%.

Turning to `N#Cc1ccc(N2Cc3ccccc3/C2=N/C(=O)Nc2ccc(Cl)cc2)cc1`, the inhibition was -0.1%.

Regarding `O=C(c1cccc(-n2cccc2)c1)N1CCN(S(=O)(=O)c2ccc(F)cc2)CC1`, the inhibition was -0.8%.

In the case of `O=C(NCc1ccc(Cl)cc1)C(=O)NCC1CCCN1S(=O)(=O)c1cccs1` (stereo not drawn), the inhibition was -1.5%.

Consider `CN1CCN(C(=O)c2ccc(NC(=O)c3ccc(Br)o3)cc2)CC1`, for which the inhibition was 0.8%.

`CCCn1c(=NC(C)=O)c(C(=O)OCC)cc2c(=O)n3ccccc3nc21`: the inhibition was 0.6%.

Take `COc1ccc(OC)c(NC(=O)C2CCCN2S(=O)(=O)c2cccc3nsnc23)c1` (stereo not drawn): the inhibition was 0.9%.

With `CC(=O)Nc1cccc(Nc2ccc(C#N)cc2)c1`, the inhibition is 0%.

As for `COCCNC(=O)COc1ccc(N(C)S(=O)(=O)c2ccc3ccccc3c2)cc1`, the inhibition was -1.4%.

Regarding `COc1ccc(S(=O)(=O)N(CCCN2CCCC2=O)Cc2cc3c(C)ccc(C)c3[nH]c2=O)cc1`, the inhibition was 0.4%.

In the case of `CC(C)C[C@@H](COCc1ccc(Cl)cc1)N1CCN(C(=O)c2ccc(Cl)cc2Cl)CCC1=O`, the inhibition is -0.6%.

Consider `COc1ccc([C@H]2N[C@]3(CCCN(Cc4ccco4)C3=O)[C@H]3C(=O)N(C)C(=O)[C@@H]23)cc1`, for which the inhibition was -0.4%.

With `O=C(Nc1ccc(-n2ccnc2P(=O)(O)c2ccccc2)cc1)c1ccccc1Br`, the inhibition is 1.4%.

Take `NC(CSC12CC3CC(CC(C3)C1)C2)C(=O)O` (stereo not drawn): the inhibition is 1.6%.

With `Cc1ccc(N(C(=O)c2ccc(CN3CCOCC3)o2)C(C(=O)NCCC(C)C)c2cccs2)c(C)c1` (stereo not drawn), the inhibition was -1%.

Consider `CCc1nc2c(OCC(=O)C(C)(C)C)cccn2c1N(C)C(=O)c1ccccc1F`, for which the inhibition was -0.5%.

`O=C(CC(NC(=O)c1ccccc1)c1ccccc1)Nc1ccc(F)c(F)c1` (stereo not drawn): the inhibition is -0.5%.

As for `CCN(CC)C(=O)C(C)N1c2cccc3cccc(c23)S1(=O)=O` (stereo not drawn), the inhibition was 0.5%.

Regarding `Cc1ccc(C)c2[nH]c(=O)c(CCNC(=O)c3cccs3)cc12`, the inhibition was -0.5%.

With `CC(C)CN(C(=O)CN1CCN(S(=O)(=O)c2ccccc2)CC1)c1c(N)n(CC(C)C)c(=O)[nH]c1=O`, the inhibition was -2.5%.

`COc1cc(/C=C2\SC(=S)N(Nc3ncc(C(F)(F)F)cc3Cl)C2=O)cc(OC)c1OC`: the inhibition was 82.7% (active).

For `COc1ccc(/C=C/C(=O)c2c(O)cc(OC)cc2OC)cc1`, the inhibition was -0.9%.

Regarding `CC(C)C1N=C2c3ccccc3N=C(SCC(=O)c3ccc(O)c(O)c3)N2C1=O` (stereo not drawn), the inhibition was 0.1%.

Regarding `CCCCCCN1CCN(C2CN(Cc3cn(CCCCCC)nn3)S(=O)(=O)C2)CC1` (stereo not drawn), the inhibition was -0.3%.

For the compound `COc1ccc(C2OC(CCc3ccccc3)Cc3[nH]c(=S)[nH]c(=O)c32)cc1` (stereo not drawn), the inhibition was 0.5%.

As for `CCOc1ncccc1C(=O)OCC(=O)c1c[nH]c2ccccc12`, the inhibition was 36.8% (active).

As to `O=C(NCc1ccco1)C(=O)c1cn(CC(=O)N2CCCCCC2)c2ccccc12`, the inhibition was 10.2%.

For the compound `CCc1nnc(NC(=O)CSc2nc3ccccc3c(=O)n2CCCOC)s1`, the inhibition was 0.5%.

Regarding `Nc1nnc(SCC(=O)OCc2ccc(Cl)c(Cl)c2)s1`, the inhibition was -0.2%.

Consider `O=C1OCC2=C1C(c1ccccc1)CC(=O)N2c1cccc(F)c1` (stereo not drawn), for which the inhibition was -1.3%.

For the compound `CN1CC(c2ccccc2)C2(COc3ccccc3C2=O)C12C(=O)Nc1ccccc12` (stereo not drawn), the inhibition is -0.4%.

`Cc1onc(-c2ccccc2Cl)c1C(=O)NCCn1ccc2ccccc21`: the inhibition is 81.2% (active).

As to `Cc1onc(-c2c(F)cccc2Cl)c1C(=O)OCC(=O)N1C(C)CCCC1C` (stereo not drawn), the inhibition was 0.1%.

In the case of `CCC(Cc1ccccc1)NC(=O)C1CCCCC1` (stereo not drawn), the inhibition was 0.2%.

For the compound `CCOc1ccc(NC(=S)N2CCCCCC2)cc1`, the inhibition was 0%.

For `O=C(Nc1ccc2cn[nH]c2c1)c1ccc(S(=O)(=O)N2CCOCC2)cc1`, the inhibition was -1.3%.

In the case of `COc1ccc(C2CC(c3cccs3)=NN2C(=O)CSc2nncs2)cc1OC` (stereo not drawn), the inhibition was 0.2%.

Consider `Oc1c(Cl)cc(Cl)c(Cl)c1Cc1c(O)c(Cl)cc(Cl)c1Cl`, for which the inhibition is -1%.

Consider `Cc1c(Cl)cccc1NC(=S)NCc1ccc2c(c1)OCO2`, for which the inhibition was -1.1%.

Regarding `COc1cccc(-c2cc3nc4c(c(N5CCC6(CC5)OCCO6)n3n2)CCCC4)c1`, the inhibition is 0.1%.

As for `COC(=O)c1ccc(CNC(=O)c2ccc(S(=O)(=O)N3CCCCCC3)cc2)cc1`, the inhibition was 0.1%.

Turning to `COc1ccc(-c2cc3c(c4c2ccn4C)C2CCC3C2)cn1` (stereo not drawn), the inhibition was 52.1% (active).

As for `Cc1[nH]c2ccccc2c1/C=N/NC(=O)CNC(=O)c1ccc2c(c1)OCO2`, the inhibition is 0.6%.

As for `CCC(C)C(N=C1NS(=O)(=O)c2ccccc21)C(=O)N1CCC(C)CC1` (stereo not drawn), the inhibition was -2.7%.

On to `O=C(CNC(=O)c1ccccc1F)c1ccc(Br)cc1`, for which the inhibition is 0.8%.

Take `Cc1nc(-c2ccc(F)cc2)c(CC(=O)Nc2cccc(S(=O)(=O)N3CCOCC3)c2)s1`: the inhibition was 1.2%.

Turning to `O=c1c2[nH]c3ccc(Cl)cc3c2ncn1Cc1ccccn1`, the inhibition was 1%.

`CC(C)(C)CC(=O)Nc1nc(C(N)Cc2ccc(C(F)(F)F)cc2)cs1` (stereo not drawn): the inhibition is -0.5%.

Turning to `CSCC[C@H](NC(=O)NCCc1ccc(F)cc1)C(=O)O`, the inhibition is 0%.

Turning to `COc1cc(C(=O)NCc2cc3cc(Cl)ccc3n2C)cc(OC)c1OC`, the inhibition is 0.3%.

In the case of `CCOC(=O)C1CCN(C(=O)CN2C(=O)c3cccnc3Oc3ccc(C)cc32)CC1`, the inhibition is -1%.
